Our source for the z-score and composite z-score values is PubChem BioAssay.

Activity calls are given as the source filed them. Unless noted, no rule for the calls is given here.

Assay [1] can be described thus: compound effects on lung adenocarcinoma cell viability – A549, calcein-AM fluorescence, 48 h, basal, profiling panel (AID 1162). Also: test concentration not given here. The following applies: higher = more signal.
The nature of assay [2]: compound effects on differentiated 3T3-L1 adipocyte viability – cell-based, 3T3-L1 adipocytes, calcein-AM fluorescence, 48 h, basal, profiling panel (AID 1163). Also: test concentration not given here. The following applies: 3T3-L1 adipocytes viability, higher = more signal.
A short description of assay [3]: compound effects on hepatocellular carcinoma cell viability – HepG2, calcein-AM fluorescence, 48 h, basal, profiling panel (AID 1164). Also: test concentration not given here. The following applies: higher = more signal.
Assay [4] can be described thus: compound effects on multiple myeloma cell viability – MM1S, calcein-AM fluorescence, 48 h, basal, profiling panel (AID 1165). Also: test concentration not given here. Conditions: higher = more signal.
A short description of assay [5]: calcein-AM signal in unstimulated myeloma cells – cell-based, calcein-AM fluorescence, 48 h, PK04 Diversity Set, profiling panel (AID 1166).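 Also: cells grown under basal conditions without added stimulus; test concentration not given here.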 Conditions: RPMI8226 myeloma viability, higher = more signal.
Assay [6] in a line: JC-1 mitochondrial signal, unstimulated HepG2 cells – cell-based, JC-1 fluorescence, 24 h, 100 nL compound, profiling panel (AID 1167). Also: test concentration not given here. Conditions: HepG2 mitochondrial potential, higher = more signal.
The nature of assay [7]: JC-1 mitochondrial signal, unstimulated adipocytes – cell-based, JC-1 fluorescence, 3T3-L1 adipocytes, 24 h, 100 nL compound, profiling panel (AID 1168). Also: test concentration not given here. The following applies: JC-1 mitochondrial fluorescence, higher = more signal, called active from +8 up or from −8 down.
Assay [8] in a line: JC-1 mitochondrial signal, unstimulated myeloma cells – cell-based, JC-1 fluorescence, RPMI8226, 24 h, 100 nL compound, profiling panel (AID 1169). Also: test concentration not given here. The following applies: JC-1 mitochondrial potential fluorescence, higher = more signal.
A short description of assay [9]: JC-1 mitochondrial signal, unstimulated MM1S myeloma – cell-based, JC-1 fluorescence, 24 h, 100 nL compound, profiling panel (AID 1170). Also: test concentration not given here. The following applies: MM1S mitochondrial potential, higher = more signal.
Assay [10] is described as follows: resazurin metabolic signal in A549 cells – cell-based, resazurin fluorescence, 24 h, PK04 Diversity Set, profiling panel (AID 1171). Also: test concentration not given here. The following applies: A549 viability, higher = more signal, called active from +8 up or from −8 down. (In general: Resazurin is reduced to fluorescent resorufin, in cell work by metabolically active cells.)
The nature of assay [11]: resazurin metabolic signal in HepG2 cells – cell-based, resazurin fluorescence, 24 h, PK04 Diversity Set, profiling panel (AID 1172). Also: test concentration not given here. Conditions: HepG2 viability, higher = more signal.
A short description of assay [12]: budding yeast growth changes without added modifier – OD600, strain BY4716, 24 h, basal condition, primary screen (AID 1173). The following applies: S. cerevisiae BY4716 growth, OD600, 24 h; higher = more signal, called active from +8 up or from −8 down.
The nature of assay [13]: viability profiling in MM1S myeloma cells – cell-based, resazurin fluorescence, basal, 24 h, PK04 Diversity Set, profiling panel (AID 1174). Also: test concentration not given here. Conditions: higher = more signal, called active from +8 up or from −8 down.
The target of assay [14] is Dihydroorotate dehydrogenase (quinone), mitochondrial (Plasmodium falciparum (isolate 3D7)) (UniProt Q08210). Nature of the assay: inhibition of P. falciparum DHODH – biochemical, C-terminal His tag, absorbance 600 nm, primary screen (AID 1175).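 Also: recombinant parasite enzyme with a five histidine tag at its C terminus; test concentration not given here.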 The following applies: PfDHODH enzyme, DCIP absorbance 600 nm; higher = more signal, called active from +8 up or from −8 down.
A short description of assay [15]: inhibition of PAO1 biofilm formation – strain PAO1, LB-PBS medium, absorbance 600 nm, primary screen (AID 1176). Also: test concentration not given here. Conditions: P. aeruginosa PAO1 growth/biofilm, A600, 12 h; higher = more signal.
A short description of assay [16]: growth modulation of vineyard yeast isolate – strain RM11-1a, OD600, basal, 24 h, primary screen (AID 1177).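 Also: cultures grown under basal conditions with no added stressor; test concentration not given here.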 Conditions: S. cerevisiae RM11-1a growth, OD600, 24 h; higher = more signal, called active from +8 up or from −8 down.
A short description of assay [17]: growth of efflux-deficient E. coli DRC39 – strain DRC39, OD650, 24 h, E. coli filamentation inducers, primary screen (AID 1178).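 Also: growth measured as culture turbidity by optical density at 650 nm; test concentration not given here.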 Conditions: E. coli DRC39 acrAB, higher = more signal, called active from +8 up or from −8 down.
A short description of assay [18]: growth of efflux-deficient E. coli DRC39 – strain DRC39, OD650, 48 h, E. coli filamentation inducers, primary screen (AID 1179).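 Also: screen aims at cell division blockers that make cells filament.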 Conditions: E. coli DRC39 delta-acrAB growth, higher = more signal, called active from +8 up or from −8 down.
Assay [19] is described as follows: viability profiling in RPMI8226 myeloma cells – cell-based, resazurin fluorescence, basal, 24 h, PK04 Diversity Set, profiling panel (AID 1180).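 Also: RPMI8826 multiple myeloma cell line at 5000 cells per well; test concentration not given here.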 The following applies: higher = more signal.
Assay [20] concerns the target E3 ubiquitin-protein ligase XIAP (Homo sapiens) (UniProt P98170). Nature of the assay: small molecules binding XIAP protein – biophysical, small-molecule microarray, fluorescence 635 nm, primary screen (AID 1181).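 Also: score merges 667 nm emission and signal to noise over triplicate slides.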 Conditions: higher = more signal.

Dihydroorotate dehydrogenase (quinone), mitochondrial (Plasmodium falciparum (isolate 3D7)), sequence (Q08210 whole entry, looked up): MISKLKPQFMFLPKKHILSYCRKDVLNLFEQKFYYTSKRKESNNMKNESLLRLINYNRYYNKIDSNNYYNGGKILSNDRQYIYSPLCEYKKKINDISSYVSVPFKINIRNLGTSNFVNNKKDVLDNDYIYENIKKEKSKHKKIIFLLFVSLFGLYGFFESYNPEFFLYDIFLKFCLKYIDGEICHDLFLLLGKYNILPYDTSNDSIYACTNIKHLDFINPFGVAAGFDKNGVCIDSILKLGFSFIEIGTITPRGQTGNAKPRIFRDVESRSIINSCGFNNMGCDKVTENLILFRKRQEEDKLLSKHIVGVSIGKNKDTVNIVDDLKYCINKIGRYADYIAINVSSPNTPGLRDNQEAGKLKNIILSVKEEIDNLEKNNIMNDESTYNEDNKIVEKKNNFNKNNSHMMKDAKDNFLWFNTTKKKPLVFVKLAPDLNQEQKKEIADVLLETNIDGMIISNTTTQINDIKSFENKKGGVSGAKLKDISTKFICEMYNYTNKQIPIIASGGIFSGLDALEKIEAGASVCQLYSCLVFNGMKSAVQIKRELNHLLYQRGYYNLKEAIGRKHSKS
E3 ubiquitin-protein ligase XIAP (Homo sapiens), sequence (P98170 whole entry, looked up): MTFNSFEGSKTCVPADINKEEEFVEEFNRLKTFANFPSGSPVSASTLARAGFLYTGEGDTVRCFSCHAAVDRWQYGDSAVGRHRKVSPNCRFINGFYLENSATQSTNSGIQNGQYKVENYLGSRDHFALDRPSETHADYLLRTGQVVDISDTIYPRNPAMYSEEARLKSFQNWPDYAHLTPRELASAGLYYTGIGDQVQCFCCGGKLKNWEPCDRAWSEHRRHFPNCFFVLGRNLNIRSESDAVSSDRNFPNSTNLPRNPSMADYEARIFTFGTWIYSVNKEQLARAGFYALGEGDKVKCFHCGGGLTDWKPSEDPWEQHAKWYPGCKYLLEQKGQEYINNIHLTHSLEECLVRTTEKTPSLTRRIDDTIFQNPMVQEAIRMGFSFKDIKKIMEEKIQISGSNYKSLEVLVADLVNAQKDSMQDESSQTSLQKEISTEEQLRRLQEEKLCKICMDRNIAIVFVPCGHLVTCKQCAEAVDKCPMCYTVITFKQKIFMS

As for `COCCOC(=O)N1C(=O)[C@@]2(c3cc(C#CCC(C(=O)OC)C(=O)OC)ccc31)[C@H](c1ccc(OCCO)cc1)N1[C@H](c3ccccc3)[C@H](c3ccccc3)OC(=O)[C@H]1[C@@H]2C(=O)Nc1nc2ccccc2s1`, the z-score in assay [1] is 0.705; in assay [2] it was 0.694; in assay [3] it was 0.278; in assay [4], -0.518; in [5] it was -0.312; in [6], -2.91. Also, the z-score was 0.578 (inactive) in [7]; -1.01 in assay [8]; -1.29 in assay [9]; 0.108 (inactive) in [10]; 1.13 in [11]; 1.05 (inactive) in assay [12]. Besides, the z-score in [13] is 0.814 (inactive); in assay [15] it was 3.58 (inactive); in assay [16], 3.24 (inactive); in [17], 1.18 (inactive); in assay [18], 0.901 (inactive); in assay [19], -1.15. The composite z-score in assay [14] was -1.53 (inactive); in assay [20], 0.0506.
As for `C=C(COC)/C(=C/C[C@@H](OC(C)=O)c1ccc(CO)o1)c1cc(C(=O)OC)ccc1OC`, the z-score in [1] was -0.109; in assay [2], -0.461; in assay [3], 0.322; in [4] it was -0.425; in [5], -0.0799; in assay [6] it was 0.0492. The z-score in [7] is 0.208 (inactive); in assay [8], -0.726; in assay [9], -0.927; in assay [10], 0.072 (inactive); in assay [11], -0.0453; in assay [12], 0.196 (inactive). Further, the z-score in assay [13] was -0.216 (inactive); in assay [15], 0.637 (inactive); in [16] it was 0.317 (inactive); in [17], 0.65 (inactive); in assay [18], 0.638 (inactive); in assay [19], 0.205. For the same compound, the composite z-score was -0.0894 (inactive) in [14] and -0.173 in [20].
`O=C(O)[C@H]1C[C@H]2C(=O)N[C@@H](Cc3ccccc3)C(=O)N2[C@H]1c1cccc(OCCO)c1`: the z-score in [1] is 1.11; in assay [2] it was -0.218; in [3] it was 0.259; in assay [4], -3.41; in assay [5], -0.958; in assay [6] it was 1.64. Moreover, the z-score is -0.169 (inactive) in [7]; -0.299 in [8]; -1.18 in assay [9]; 0.75 (inactive) in assay [10]; 1.02 in [11]; -1.46 (inactive) in assay [12]. In addition, the z-score is 0.912 (inactive) in [13]; -0.295 (inactive) in assay [15]; -0.655 (inactive) in [16]; -0.688 (inactive) in [17]; 0.214 (inactive) in assay [18]; 0.889 in [19]. Moreover, the composite z-score is -1.98 (inactive) in assay [14] and -0.0323 in assay [20].
Regarding `COCCCNC(=O)[C@@]1(c2ccc([N+](=O)[O-])cc2)CC(=O)N(C(C)C)[C@@H]1c1ccc(CO)cc1`, the z-score was 1.12 in [1]; 1.22 in [2]; 0.603 in [3]; 0.105 in assay [4]; 0.243 in [5]; -0.0251 in assay [6]. In addition, the z-score in [7] is -0.612 (inactive); in [8], -0.795; in assay [9], -1.28; in [10] it was 0.985 (inactive); in assay [11], 0.145; in assay [12], -0.569 (inactive). Further, the z-score in assay [13] was 0.879 (inactive); in [15], 0.0561 (inactive); in assay [16] it was -0.203 (inactive); in [17] it was 0.0472 (inactive); in assay [18], -0.0495 (inactive); in assay [19] it was 1.24. In addition, the composite z-score was -0.499 (inactive) in assay [14] and 0.0223 in [20].
For `O=C1C2C=CC(C(O)c3cc(C(F)(F)F)cc(C(F)(F)F)c3)N(Nc3ccccc3F)C2C(=O)N1c1ccccc1` (stereo not given), the z-score in assay [1] is -1.28; in assay [2], -0.599; in [3], -3.36; in assay [4], -3.6; in assay [5], -4.08; in [6], -3.93. Moreover, the z-score in assay [7] is 0.0394 (inactive); in assay [8] it was -1.11; in assay [9] it was -0.964; in assay [10], -0.648 (inactive); in assay [11], -2.18; in [12], -1.47 (inactive). Also, the z-score in assay [13] was -1.09 (inactive); in assay [15] it was 1.11 (inactive); in assay [16], 0.332 (inactive); in [17], -2.31 (inactive); in assay [18], -0.711 (inactive); in [19], -3.04. Further, the composite z-score was -0.232 (inactive) in [14] and 0.0264 in [20].
`COC(=O)[C@@]1(Cc2ccc(OC)cc2)[C@H]2c3cc(C(=O)N4CCCC4)n(Cc4ccc(OC(F)(F)F)cc4)c3C[C@H]2CN1C(=O)c1ccccc1`: the z-score in assay [1] was -0.77; in assay [2], -0.25; in [3], -0.871; in assay [4] it was -0.889; in assay [5], -2.45; in assay [6] it was 0.225. The z-score in assay [7] was -0.621 (inactive); in assay [8], -0.638; in [9], -1.58; in assay [10], -0.995 (inactive); in assay [11] it was -0.0938; in assay [12], 1.82 (inactive). Moreover, the z-score in assay [13] is -1.43 (inactive); in assay [15] it was 0.343 (inactive); in assay [16] it was 0.755 (inactive); in [17], -0.0079 (inactive); in assay [18] it was 0.513 (inactive); in assay [19] it was -2.54. Further, the composite z-score is -0.731 (inactive) in [14] and 0.0479 in assay [20].
In the case of `COc1cc2c(cc1O)C(c1cccs1)N(Cc1sc3ccccc3c1Cl)CC2` (stereo not given), the z-score is -3.77 in assay [1]; 0.623 in assay [2]; -4.6 in [3]; -3.27 in assay [4]; -4.2 in assay [5]; -3.1 in assay [6]. For the same compound, the z-score in assay [7] was -0.197 (inactive); in assay [8] it was -0.894; in assay [9], -0.194; in assay [10] it was -0.403 (inactive); in assay [11] it was -1.05; in assay [12], -1.41 (inactive). Also, the z-score in [13] was -0.519 (inactive); in [15], -0.131 (inactive); in [16], -0.0369 (inactive); in [17], -0.0316 (inactive); in [18], -0.89 (inactive); in assay [19], -0.94. Further, the composite z-score in assay [14] is -1.72 (inactive); in assay [20] it was 0.134.
Take `COC(=O)[C@@]1(Cc2ccc(F)cc2)[C@H]2c3cc(C(=O)N4CCCC4)n(CC4CC4)c3C[C@H]2CN1C(=O)c1ccccc1`: the z-score was -0.393 in assay [1]; 0.498 in assay [2]; -0.713 in assay [3]; -0.691 in assay [4]; -2.11 in assay [5]; 1.62 in assay [6]. Further, the z-score in assay [7] is -1.07 (inactive); in [8], -0.232; in [9] it was -0.51; in [10] it was -0.665 (inactive); in assay [11], -1.57; in [12], -0.443 (inactive). The z-score in [13] is -1.65 (inactive); in assay [15], 0.495 (inactive); in assay [16], 0.056 (inactive); in assay [17] it was -0.688 (inactive); in [18] it was -0.64 (inactive); in assay [19] it was -2.11. In addition, the composite z-score is -0.559 (inactive) in assay [14] and 0.705 in assay [20].
As to `C=CC1c2cc(O)c(OC)cc2CCN1Cc1ccc([N+](=O)[O-])o1` (stereo not given), the z-score in assay [1] was 0.654; in assay [2] it was -0.187; in [3], -0.143; in assay [4], -0.429; in assay [5], 0.413; in assay [6] it was -0.22. Besides, the z-score in [7] is 0.362 (inactive); in assay [8] it was -0.0931; in [9] it was 0.877; in assay [10], 0.0283 (inactive); in assay [11], -0.362; in [12], 0.193 (inactive). Also, the z-score in assay [13] is 0.336 (inactive); in [15] it was -1.03 (inactive); in [16], 1.11 (inactive); in assay [17], 0.148 (inactive); in assay [18], -0.217 (inactive); in assay [19], 0.685. Also, the results for the composite z-score in [14] and in assay [20] were 0.294 (inactive) and 0.188, respectively.
